# From ChEMBL document CHEMBL3433997, “St. Jude Leishmania screening dataset” (2016)
# Legend:
# Assay type in all cases: functional
# [1] = target: Solute carrier family 2, facilitated glucose transporter member 1 (Homo sapiens) (UniProt P11166); assay: ST_JUDE_LEISH: Cytotoxicity at 2uM final concentration against transgenic Leishmania Mexicana promastigotes LmGLUT1 that are glucose transport deficient and complemented with the human glucose transporter GLUT1. Activity is measured by DNA content using SYBR green in vitro
# Solute carrier family 2, facilitated glucose transporter member 1 (Homo sapiens), sequence (P11166 whole entry): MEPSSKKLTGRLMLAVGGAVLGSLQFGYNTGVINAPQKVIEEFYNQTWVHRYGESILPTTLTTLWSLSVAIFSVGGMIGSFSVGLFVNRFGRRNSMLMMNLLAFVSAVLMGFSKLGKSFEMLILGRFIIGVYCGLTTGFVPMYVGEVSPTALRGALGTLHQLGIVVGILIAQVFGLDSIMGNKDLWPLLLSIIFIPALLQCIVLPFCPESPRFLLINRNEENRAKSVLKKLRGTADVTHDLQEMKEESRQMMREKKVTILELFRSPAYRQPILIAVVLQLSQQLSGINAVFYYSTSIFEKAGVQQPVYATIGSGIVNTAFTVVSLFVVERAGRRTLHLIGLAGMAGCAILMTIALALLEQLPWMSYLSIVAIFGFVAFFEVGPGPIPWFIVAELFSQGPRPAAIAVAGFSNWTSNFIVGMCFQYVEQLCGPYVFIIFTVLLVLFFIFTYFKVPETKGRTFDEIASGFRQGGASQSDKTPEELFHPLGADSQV
# [2] = target: Hexose transporter 1 (Plasmodium falciparum) (UniProt O97467); assay: ST_JUDE_LEISH: Cytotoxicity at 2uM final concentration against transgenic Leishmania Mexicana promastigotes LmPfHT that are glucose transport deficient and complemented with the Plasmodium falciparum hexose transporter. Activity is measured by DNA content using SYBR green in vitro
# [3] = target: Glucose transporter (Leishmania mexicana) (UniProt O61059); assay: ST_JUDE_LEISH: Cytotoxicity at 2uM final concentration against transgenic Leishmania Mexicana promastigotes LmGT2 that are glucose transport deficient and complemented with the L. Mexicana glucose transporter 2. Activity is measured by DNA content using SYBR green in vitro
Compound,inhibition [1],inhibition [2],inhibition [3]
COCC(C)n1c(SC(C)C(=O)Nc2cc([N+](=O)[O-])ccc2Cl)nc2ccccc2c1=O (stereo not given),-1.22%,1.55%,-1.16%
C[C@H](Cc1ccc(CCc2ccc(C[C@@H](C)NC[C@H](O)c3cccc(Cl)c3)cc2)cc1)NC[C@H](O)c1cccc(Cl)c1,59.1%,10.7%,58.5%
O=C(NC1CC1)c1ccc(N2CCN(Cc3ccc(Cl)cc3)CC2)nc1,0.06%,-0.23%,-0.4%
CCCC(C)Nc1nc(C)cc(N[C@@H](Cc2ccccc2)C(=O)NCCOc2ccccc2)n1 (stereo not given in full),4.27%,3.26%,1.16%
Cc1ccc(F)c(NC(=O)c2c(-c3c(F)cccc3Cl)noc2C)c1,-0.89%,2.09%,1.42%
O=C(NCc1ccc(Cl)c(Cl)c1)c1cccc(C2CCCN(Cc3ccc4[nH]cnc4c3)C2)c1 (stereo not given),0.36%,2.01%,-0.63%
Cc1ccccc1NC(=O)NC1CCN(CCCCCNC(=O)/C=C/c2ccc(Cl)c(Cl)c2)CC1,1.77%,2.24%,1.9%
CC(C)CC(NC(=O)c1cccc(OCCN2CCOCC2)c1)C(=O)NC(/C=N/NC(=O)c1ccccc1)CCc1ccccc1 (stereo not given),7.09%,8.91%,5.71%
Cc1cc(C2CCN(CCCCNC(=O)c3ccc(NC(=O)c4ccc(Cl)cc4)cc3)CC2)c(C)cc1OCc1ccccn1,2.54%,2.64%,0.11%
O=C(NCCCCN1CCC(c2ccc3c(c2OCC2COCO2)CCCC3)CC1)c1ccc(-c2ccc(C(F)(F)F)cc2)cc1 (stereo not given),-0.33%,1.19%,1.97%
Cc1cc(-c2cccc3c(NC(=O)N4CCc5cc6nccc(N7CCN8CCC[C@H]8C7)c6cc54)cccc23)cc(C)n1,4.48%,2.56%,1.59%
CCc1cn2c3c(cc(C(=O)N[C@@H](Cc4ccccc4)[C@H](O)CNC(C)(C)c4cccc(OC)c4)cc13)N(C)S(=O)(=O)C2,1.01%,1.91%,0.96%
Fc1ccc(C=NN=c2cc[nH]c3ccccc23)cc1,11.7%,13.4%,8.73%
O=S(=O)(Nc1cccc(CCN2CCCCC2CCN2CCCC2)c1)c1ccc(-c2ccccc2)cc1 (stereo not given),2.86%,-0.3%,-2.73%
COc1cc(C(F)(F)F)nc2c(CNCCCNc3cc(=O)c4ccccc4[nH]3)scc12,0.84%,0.13%,0.55%
COc1ccc(-c2nc3ccc(C)nc3nc2-c2ccc(OC)cc2)cc1,5.17%,3.91%,3.89%
Cc1c(Cl)ccc2c(C(=O)Nc3ccncc3)cc(-c3cccnc3)nc12,-4.52%,-2.06%,-2.1%
COc1ccc(C=Cc2ccc(-c3c(C)[nH]c(C)c(Cl)c3=O)cc2)cc1OC,-0.83%,-2.94%,0.92%
CC(C)CN1CCCN(Cc2cccc(NC(=O)c3cc4ccccc4s3)c2)CC1,-0.04%,-0.28%,-5.16%
Cc1onc(-c2ccccc2)c1C(=O)Nc1nc(-c2ccccn2)nc2ccsc12,2.38%,1.96%,0.03%
